In the library only some 22% were active in any assay of this set; here they are far more common.
CYP2C9 activ: CYP2C9 (human) activation; recombinant CYP2C9, luciferin-H conversion, luminescence; stronger effect = higher value; factor 1 = untreated enzyme, 0 = blocked; activation factor at 5 µM; 96,000 compounds, 1.4% hits; AID 1024;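 active means activation factor of 2 or more for CYP2C9 at a 5 µM dose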;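 further: 0 = sulfaphenazole-blocked wells and 1 = vehicle-only wells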
CYP2C9 inh: blocks human cytochrome P450 2C9 | P11712 | CYP2C9 Supersomes, luciferin-H conversion, luminescence | inhibition, % at 5 µM | 96,000 compounds, 20% hits | AID 777;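 active means blocking of liver enzyme CYP2C9 beyond about 50% at 5 µM, limit read from the data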
CYP2C19 inh: human CYP2C19 inhibition | inhibition, % at 5 µM | CYP2C19 Supersomes, luciferin-H EGE luminescence, 30 min | P33261 | 96,000 compounds, 21% hits;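 active means CYP2C19 inhibition above a set limit at 5 µM in the primary screen, cut at about 50% in these data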;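 further: plate controls were negative control wells for no effect and 2.5 mM tranylcypromine positive control for full effect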
Target sequence (P33261 whole entry, looked up): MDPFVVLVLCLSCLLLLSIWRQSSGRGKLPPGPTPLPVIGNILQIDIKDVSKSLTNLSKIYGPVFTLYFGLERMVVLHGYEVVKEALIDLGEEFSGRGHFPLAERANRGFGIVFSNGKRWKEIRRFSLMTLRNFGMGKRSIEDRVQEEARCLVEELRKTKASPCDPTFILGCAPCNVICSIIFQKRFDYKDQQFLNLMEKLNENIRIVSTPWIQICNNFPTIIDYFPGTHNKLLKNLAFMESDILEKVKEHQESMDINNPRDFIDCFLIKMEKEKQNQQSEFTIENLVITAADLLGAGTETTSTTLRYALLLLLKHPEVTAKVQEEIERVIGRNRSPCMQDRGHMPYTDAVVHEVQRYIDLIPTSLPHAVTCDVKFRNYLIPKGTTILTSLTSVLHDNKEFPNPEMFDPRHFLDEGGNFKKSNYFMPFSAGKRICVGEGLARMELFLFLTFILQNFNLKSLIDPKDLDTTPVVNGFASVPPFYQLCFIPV
Measles CPE: protection of cells from measles virus | 140,000 compounds, 1.5% hits | protection (pct of control), % at 4 µM | AID 841 | Measles virus-infected cells, CPE protection, absorbance; in the data active means protection mostly above about 24%, no sharp cut-off; inactive means mostly below about 26%
CYP2C19 activ: cytochrome P450 2C19 (human) activation; P33261; activation factor at 5 µM; 96,000 tested, under 10 active; recombinant CYP2C19, luciferin-H EGE luminescence; stronger effect = higher value; 0 = fully inhibited enzyme, 1 = untreated enzyme;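 active means activation factor of at least 2 at 5 µM in the primary screen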;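 further: 0 = wells with 2.5 mM tranylcypromine and 1 = vehicle-only wells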
Active calls of the source: *.

What do the screens show for `C=CCc1ccc(OCCOCCNCCCC)c(OC)c1`?
CYP2C9 activ: 1.1; CYP2C9 inh: -7.6; CYP2C19 inh: 38.3; Measles CPE: 15.4; CYP2C19 activ: 0.6

What do the screens show for `COc1cc(S(=O)(=O)N2CCCCCC2)c(OC)cc1Br`?
CYP2C9 activ: 0.3; CYP2C9 inh: 74.7*; CYP2C19 inh: 96.3*; Measles CPE: 5.1; CYP2C19 activ: 0

Results for CCn1c(NCc2cc(OC)ccc2OC)nc2ccccc21 ?
CYP2C9 activ: 0.4; CYP2C9 inh: 57.6*; CYP2C19 inh: 78.3*; Measles CPE: 17.6; CYP2C19 activ: 0.2

Results for O=C(CSc1nc2ccc([N+](=O)[O-])cc2[nH]1)NC1CCCCC1 ?
CYP2C9 activ: 0.4; CYP2C9 inh: 62.3*; CYP2C19 inh: 64.4*; Measles CPE: 9.7; CYP2C19 activ: 0.4

How did O=C(CSc1nc2ccccc2c(=O)n1CCCO)NCc1ccccc1 do in these assays?
CYP2C9 activ: 0.6; CYP2C9 inh: 44.0; CYP2C19 inh: 31.0; Measles CPE: 10.4; CYP2C19 activ: 0.7

How did N#Cc1cccc(Oc2ccc(-c3cnc4ccccc4n3)cc2)c1C#N do in these assays?
Measles CPE: 11.8

What do the screens show for `COc1ccc(CC(=O)N2CCCC(C)C2)cc1` (centres undefined)?
CYP2C9 activ: 1.1; CYP2C9 inh: -9.5; CYP2C19 inh: 49.5; Measles CPE: 9.5; CYP2C19 activ: 0.5

Results for Cc1ccc(C(=O)NNC(=O)CSc2nnc(-c3ccncc3)n2-c2ccc(C)cc2)cc1 ?
CYP2C9 activ: 0.6; CYP2C9 inh: 41.7; CYP2C19 inh: 37.9; Measles CPE: 8.7; CYP2C19 activ: 0.6

Results for CCOC(=O)C1CCN(C(=O)CCCCn2c(=O)[nH]c3ccccc3c2=O)CC1 ?
Measles CPE: 32.1

Results for Nc1c2c(nc3ccccc13)CCC2 ?
Measles CPE: 45.6

How did CCc1nc(Sc2nc(C)cc(C)n2)c2oc3ccccc3c2n1 do in these assays?
CYP2C9 activ: 0.4; CYP2C9 inh: 63.4*; CYP2C19 inh: 80.5*; Measles CPE: 14.3; CYP2C19 activ: 0.2

How did Cc1ccc(CSc2nc3c(c(N(C)C)n2)CCCC3)cc1 do in these assays?
CYP2C9 activ: 0.4; CYP2C9 inh: 56.4*; CYP2C19 inh: 93.0*; Measles CPE: 9.2; CYP2C19 activ: 0.1

How did CC(C)OC(=O)CC(=O)CSc1nc2c(cc1C#N)CCCCC2 do in these assays?
CYP2C9 activ: 0.1; CYP2C9 inh: 87.4*; CYP2C19 inh: 72.9*; Measles CPE: 3.9; CYP2C19 activ: 0.3

How did Cc1ccc(CCNC(=O)C2CCC(=O)N2Cc2cccnc2)cc1 (centres undefined) do in these assays?
CYP2C9 activ: 0.6; CYP2C9 inh: 39.7; CYP2C19 inh: 59.4*; Measles CPE: 4.5; CYP2C19 activ: 0.4

What do the screens show for `COC(=O)C1C(O)=CC(=O)CC1C` (centres undefined)?
Measles CPE: 6.2

What do the screens show for `Cc1cccc(N(CC(=O)NCc2ccc3c(c2)OCO3)C(=O)CCC(=O)Nc2ccccn2)c1`?
CYP2C9 activ: 0.7; CYP2C9 inh: 28.1; CYP2C19 inh: 60.8*; Measles CPE: 3.8; CYP2C19 activ: 0.4

How did Cc1ccc(NS(=O)(=O)c2ccc(C3CCCCC3)cc2)cc1 do in these assays?
Measles CPE: 5.5

Results for CC1(C)OC(=O)N(c2ccccc2)C12C=Cc1cc(Br)ccc1O2 (centres undefined) ?
CYP2C9 activ: 0.2; CYP2C9 inh: 85.0*; CYP2C19 inh: 82.8*; Measles CPE: 10.4; CYP2C19 activ: 0.2

How did CCOC(=O)c1c(C)c(C(=O)Nc2ccccc2)c(C)n1CC do in these assays?
CYP2C9 activ: 0.6; CYP2C9 inh: 44.3; CYP2C19 inh: -3.6; Measles CPE: 6.5; CYP2C19 activ: 1

What do the screens show for `COC(=O)C(NS(C)(=O)=O)(c1c(C)[nH]c2ccccc12)C(F)(F)F` (centres undefined)?
CYP2C9 activ: 0.9; CYP2C9 inh: 12.3; CYP2C19 inh: 63.5*; CYP2C19 activ: 0.4

How did CN(c1ccc(OCc2nnc(-c3ccccc3)o2)cc1)S(=O)(=O)c1ccccc1 do in these assays?
CYP2C9 activ: 0; CYP2C9 inh: 97.9*; CYP2C19 inh: 93.6*; Measles CPE: 2.8; CYP2C19 activ: 0.1

What do the screens show for `CC(Sc1nc(N(C)C)nc(N2CCOCC2)n1)C(=O)Nc1ccccc1` (centres undefined)?
CYP2C9 activ: 0.1; CYP2C9 inh: 92.4*; CYP2C19 inh: 93.2*; Measles CPE: 3.0; CYP2C19 activ: 0.1

What do the screens show for `CCC(c1nnnn1C1CCCCC1)N(Cc1ccco1)Cc1cc2ccc(OC)cc2[nH]c1=O` (centres undefined)?
CYP2C9 activ: 0.2; CYP2C9 inh: 83.9*; CYP2C19 inh: 95.3*; Measles CPE: 5.9; CYP2C19 activ: 0

What do the screens show for `CCOC(=O)c1sc(=S)n(-c2ccccc2)c1N`?
Measles CPE: 12.8

Results for Cc1ccc2cc3cc(C(=O)NCCCN4CCc5ccccc5C4)oc3nc2c1 ?
CYP2C9 activ: 0.9; CYP2C9 inh: 13.2; CYP2C19 inh: 64.0*; Measles CPE: 3.7; CYP2C19 activ: 0.4

Results for CC(C)OCCCNc1nc2c([nH]1)c(=O)n(C)c(=O)n2C ?
CYP2C9 activ: 1; CYP2C9 inh: 0.2; CYP2C19 inh: -4.2; Measles CPE: 4.7; CYP2C19 activ: 1

What do the screens show for `CCOC(NC(=O)c1ccccc1)C(NC(=O)c1ccccc1)OCC` (centres undefined)?
CYP2C9 activ: 0.8; CYP2C9 inh: 16.0; CYP2C19 inh: 53.0*; Measles CPE: 10.6; CYP2C19 activ: 0.5

What do the screens show for `CCOC(=O)N1CCN(C(=O)c2cccc(OC)c2OC)CC1`?
CYP2C9 activ: 1.1; CYP2C9 inh: -11.2; CYP2C19 inh: 27.9; Measles CPE: 9.1; CYP2C19 activ: 0.7

How did c1ccc2sc(Cc3nnc4n3CCCCC4)nc2c1 do in these assays?
CYP2C9 activ: 1.1; CYP2C9 inh: -10.1; CYP2C19 inh: 16.5; Measles CPE: 14.0; CYP2C19 activ: 0.8

Results for COCCNC(=O)c1onc(CSc2ccc(Cl)cc2)c1C(=O)O ?
CYP2C9 activ: 0.8; CYP2C9 inh: 22.8; CYP2C19 inh: 43.2; Measles CPE: 10.9; CYP2C19 activ: 0.6

What do the screens show for `O=C(c1ccc(=O)[nH]c1)N(Cc1cccs1)C1(C(=O)NC2CCCC2)CCCCC1`?
Measles CPE: 5.8

Results for Cc1cc(NC(=O)c2ccc(S(=O)(=O)Nc3ccccc3)cc2)no1 ?
CYP2C9 activ: 0.5; CYP2C9 inh: 52.0*; CYP2C19 inh: 21.4; Measles CPE: 4.2; CYP2C19 activ: 0.8

What do the screens show for `CCOc1ccccc1OCCOCCN1CC(C)OC(C)C1` (centres undefined)?
CYP2C9 activ: 1.1; CYP2C9 inh: -12.6; CYP2C19 inh: -1.8; Measles CPE: 5.9; CYP2C19 activ: 1

Bioassay records deposited in PubChem BioAssay by several laboratories.
